# Compound activity from PubChem BioAssay.
# Shown are actives, neighbours in structure and some others; about 0.29% of the full set was active somewhere.
# FH mod: Identification of activators of human fumarate hydratase by quantitative high-throughput screening | Potency, µM (doses to about 79.9 µM), for the others: top-dose activity change, negative = inhibition, most hits filed as inhibitors | FH coupled MDH/diaphorase resazurin fluorescence, 15 min | Fumarate hydratase, mitochondrial (Homo sapiens), P07954 | AID 1347055, 2019 | actives 0.22% (n = 54,000); also: potency is read from the fitted curve at half-maximal effect; % is scaled to controls: 0 for no effect and ±100 for the full control effect; the screen sought activators but most active calls are inhibition curves; nearly all actives have a fitted effect of over 45% in size
# GALK inhibitor: qHTS Assay for Inhibitors of Human Galactokinase (GALK): NCGC Sytravon Library Screen | P51570 | recombinant GALK, Kinase-Glo ATP luminescence, 1 h | Potency, µM (titrated, usually from 57.5 µM), for inactives: at the top dose activity, negative = inhibition, usual class: inhibitors | 44,000 tested, under 10 active;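 also: plate controls were full GALK reaction for no effect and reaction lacking GALK for full effect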
#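 Luminescent ATP-depletion readout (Kinase-Glo Plus, 10 min) after 1 h RT reaction of 5 nM GALK, 35 uM ATP, 100 uM galactose, pH 8.0 HEPES buffer. Decreased kinase activity scored as inhibition.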
# GALC G270D up: A Novel Cell-Based Assay to Identify Small Molecules for B -Galactocerebrosidase | P54803 | 145M-Twi-hGALC-G270D cells (Twitcher mouse brain line with human GALC G270D), HMU-beta-Gal fluorescence, 48 h | Potency, µM (series often up to 57.5 µM), usual class: activators | actives 0.1% (n = 45,000) | AID 1159614, 2016; also: potency is read from the fitted curve at half-maximal effect; 0% is about no effect; nearly all actives have a fitted effect of over 65% in size
#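 Fluorescence readout: HMU-β-gal cleavage by mutant GALC (0.1 mM final, citrate/phosphate pH 5.2 with 1 mg/mL taurocholate), stopped with carbonate/bicarbonate plus Triton X-100. Cells: murine Twitcher 145M-Twi expressing human G270D GALC; qHTS for activators.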
# B2AR arrestin ag: qHTS assay of beta-arrestin-biased ligands of beta2-adrenergic receptor: NCGC Sytravon Library Screen; Beta-2 adrenergic receptor (Homo sapiens), P07550; HTLA Tango cells, beta-arrestin recruitment, luciferase luminescence, 18 h; Potency, µM (top dose mostly 46.1 µM), actives largely listed as activators; 44,000 tested, under 10 active; AID 1347077, 2019;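 also: potency is read from the fitted curve at half-maximal effect; 0% = DMSO and full agonism = EC100 isoproterenol or metaproterenol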
# Target sequence (P07550 whole entry, looked up): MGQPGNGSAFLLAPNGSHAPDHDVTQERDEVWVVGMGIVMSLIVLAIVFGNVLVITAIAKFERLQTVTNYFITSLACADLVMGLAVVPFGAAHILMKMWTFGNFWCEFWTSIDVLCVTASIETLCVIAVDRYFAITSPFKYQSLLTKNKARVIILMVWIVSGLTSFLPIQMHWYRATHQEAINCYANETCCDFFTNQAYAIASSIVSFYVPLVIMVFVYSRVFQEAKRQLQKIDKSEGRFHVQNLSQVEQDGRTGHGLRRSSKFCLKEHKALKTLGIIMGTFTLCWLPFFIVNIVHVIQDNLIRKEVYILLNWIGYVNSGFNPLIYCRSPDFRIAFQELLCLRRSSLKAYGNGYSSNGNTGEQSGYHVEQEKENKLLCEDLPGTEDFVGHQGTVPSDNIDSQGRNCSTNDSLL
#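 Receptor–beta-arrestin recruitment read by tTA-responsive luciferase: compound titrations (up to 46 µM) incubated 18 h with Tango cells, then luminescent substrate 15 min at room temperature. Concentration-response fits classified by r2, efficacy and activity.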
# PTAP-TSG101 blk: qHTS Validation Assay for Inhibitors of HIV-1 Budding by Blocking the Interaction of PTAP/TSG101: Sytravon Library Screen. Fluorescence polarization, FITC-PTAP peptide/Tsg101, 20 min. 44,000 tested, under 10 active. Potency, µM (titrated, usually from 115 µM), most hits filed as inhibitors. Tumor susceptibility gene 101 protein (Homo sapiens), Q99816; also: potency is read from the fitted curve at half-maximal effect; 0% is about no effect
#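 qHTS FP binding, 20 min r.t.: 10 uM Tsg101 domain + 50 nM FITC-PTAP peptide, pH 7.5 HEPES buffer with TCEP and EDTA.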
# * hit, by the source's call; i = inactive; . = not tested or not shown. Calls follow the shape of the dose curve; as a rule, active = well fitted curve in the direction sought with a large enough effect; inconclusive = small, poorly fitted or top-dose-only effect, or another doubt; inactive = no such curve, though single readings can be large; an effect the other way counts as inactive or inconclusive.
SMILES,FH mod,GALK inhibitor,GALC G270D up,B2AR arrestin ag,PTAP-TSG101 blk
Nc1c(C(=O)Nc2ccc(Cl)c(C(F)(F)F)c2)sc2nc3c(cc12)N1CCC3CC1,-20%,0%,i,i,i
NC(=O)CI,25µM*,.,.,.,.
Cc1cccc(NC(=O)NC2N=C(c3ccccc3)c3ccccc3N(CC(=O)c3ccccc3C)C2=O)c1 (centres undefined),4%,.,.,.,.
CN1C[C@@H]2CN(c3ccc(-c4ccccc4)nn3)C[C@@H]2C1,-3%,.,.,.,.
Nc1c(C(=O)Nc2ccc(Cl)cc2)sc2nc3c(cc12)N1CCC3CC1,-3%,-4%,32µM*,i,i
Cc1cc(C)cc(OCC(=O)Nc2ccc(-c3nc4ccccc4s3)cc2)c1,1%,2%,40µM*,i,i
